Measurements taken from PubChem BioAssay AID1159580 (chemical genetic matrix, 2015).
Where “and” joins values, the source holds several entries; their conditions need not be identical. Equal values may be shown once. About 2,000 (36%) of roughly 5,500 compounds were called active. Inconclusive results (about 18%) are left out. Cut-off read from the data, not from the text of the source: active = normalized growth mostly below about 0.91 (no sharp cut-off); inconclusive = no clear call, values can overlap the other calls; inactive = mostly above about 0.92. Some of the results follow.

Assay: chemical genetic growth profiling, strain panel (AID 1159580);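 note: tested at 20 µM; growth read once vehicle control cultures reached saturation at 30 °C; 1 = growth at the plate median or of vehicle wells; lower values mean less growth of the strain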
Settings: S. cerevisiae deletion strains, growth OD

Measured: normalized growth

C[C@H]1[C@H](C)CC[C@]2(C(=O)O)CC[C@]3(C)C(=CCC4[C@@]5(C)C[C@@H](O)[C@H](O)[C@@](C)(CO)C5[C@H](O)C[C@]43C)[C@H]12 (some centres not stated)
inactive: locus YAL021C, strain ccr4, stronger effect = lower value 1.01 | locus YAL026C, strain drs2, stronger effect = lower value 0.963 | locus YAL030W, strain snc1, stronger effect = lower value 0.973 | locus YBL061C, strain skt5, stronger effect = lower value 0.952 | locus YBR009C, strain hhf1, stronger effect = lower value 0.936 | locus YBR021W, strain FUR4, stronger effect = lower value 0.957 | locus YBR023C, strain chs3, stronger effect = lower value 0.942 | locus YBR171W, strain sec66, stronger effect = lower value 0.951 | locus YBR229C, strain ROT2, stronger effect = lower value 0.987 | locus YBR231C, strain swc5, stronger effect = lower value 0.953 | locus YBR279W, strain paf1, stronger effect = lower value 0.948 | locus YCL011C, strain gbp2, stronger effect = lower value 0.968 | locus YCL016C, strain dcc1, stronger effect = lower value 0.956 | locus YCL029C, strain bik1, stronger effect = lower value 0.981 | locus YCL061C, strain MRC1, stronger effect = lower value 0.971 | locus YCL069W, strain vba3, stronger effect = lower value 0.973 | locus YCR088W, strain abp1, stronger effect = lower value 0.961 | locus YDL005C, strain med2, stronger effect = lower value 0.948 | locus YDL035C, strain GPR1, stronger effect = lower value 0.972 | locus YDL040C, strain nat1, stronger effect = lower value 0.965 | locus YDL074C, strain BRE1, stronger effect = lower value 0.895 | locus YDL101C, strain DUN1, stronger effect = lower value 0.973 | locus YDL185W, strain tfp1, stronger effect = lower value 1.01 | locus YDR001C, strain nth1, stronger effect = lower value 0.969 | locus YDR069C, strain doa4, stronger effect = lower value 0.936 | locus YDR101C, strain arx1, stronger effect = lower value 0.967 | locus YDR150W, strain NUM1, stronger effect = lower value 0.996 | locus YDR162C, strain NBP2, stronger effect = lower value 0.954 | locus YDR297W, strain sur2, stronger effect = lower value 0.96 | locus YDR318W, strain mcm21, stronger effect = lower value 0.982 | locus YDR334W, strain swr1, stronger effect = lower value 0.978 | locus YDR335W, strain msn5, stronger effect = lower value 0.967 | locus YDR392W, strain spt3, stronger effect = lower value 0.916 | locus YDR502C, strain sam2, stronger effect = lower value 0.937 | locus YEL003W, strain gim4, stronger effect = lower value 0.954 | locus YEL037C, strain rad23, stronger effect = lower value 0.969 | locus YEL061C, strain CIN8 (second series), stronger effect = lower value 0.955 | locus YEL061C, strain CIN8, stronger effect = lower value 0.961 | locus YER015W, strain faa2, stronger effect = lower value 0.959 | locus YER016W, strain bim1, stronger effect = lower value 0.971 | locus YER110C, stronger effect = lower value 0.978 | locus YER111C, strain swi4, stronger effect = lower value 0.955 | locus YER155C, strain BEM2, stronger effect = lower value 0.985 | locus YER167W, strain BCK2, stronger effect = lower value 0.977 | locus YFR010W, strain ubp6, stronger effect = lower value 0.938 | locus YGL078C, strain dbp3, stronger effect = lower value 0.939 | locus YGL167C, strain pmr1, stronger effect = lower value 0.962 | locus YGL173C, strain kem1, stronger effect = lower value 0.949 | locus YGL227W, strain vid30, stronger effect = lower value 0.975 | locus YGL248W, strain PDE1, stronger effect = lower value 0.994 | locus YGL253W, strain hxk2, stronger effect = lower value 0.971 | locus YGR135W, strain pre9, stronger effect = lower value 0.943 | locus YGR252W, strain gcn5, stronger effect = lower value 0.849 | locus YHR013C, strain ard1, stronger effect = lower value 1.03 | locus YHR027C, strain rpn1, stronger effect = lower value 0.974 | locus YHR030C, strain SLT2, stronger effect = lower value 1 and 0.976 | locus YHR079C, strain IRE1 (second series), stronger effect = lower value 0.968 | locus YHR079C, strain IRE1, stronger effect = lower value 0.979 | locus YHR094C, strain hxt1, stronger effect = lower value 0.977 | locus YHR129C, strain ARP1, stronger effect = lower value 0.998 | locus YHR142W, strain chs7, stronger effect = lower value 0.949 | locus YHR200W, strain rpn10, stronger effect = lower value 0.944 | locus YIL066C, strain RNR3, stronger effect = lower value 0.985 | locus YIL073C, strain SPO22, stronger effect = lower value 1.02 | locus YIL125W, strain kgd1, stronger effect = lower value 0.947 | locus YIR030C, strain dcg1, stronger effect = lower value 0.971 | locus YJL092W, strain hpr5, stronger effect = lower value 0.963 | locus YJL095W, strain BCK1 (second series), stronger effect = lower value 0.972 | locus YJL115W, strain asf1, stronger effect = lower value 0.967 | locus YJL129C, strain trk1, stronger effect = lower value 0.937 | locus YJL134W, strain LCB3, stronger effect = lower value 0.991 | locus YJL154C, strain vps35, stronger effect = lower value 0.968 | locus YJL164C, strain tpk1, stronger effect = lower value 0.944 | locus YJL166W, strain qcr8, stronger effect = lower value 0.948 | locus YJL168C, strain set2, stronger effect = lower value 0.982 | locus YJL187C, strain SWE1 (second series), stronger effect = lower value 0.959 | locus YJR043C, strain POL32, stronger effect = lower value 0.985
0.944 (inactive) and 0.792 (active): locus YJL095W, strain BCK1, stronger effect = lower value
active: locus YAL013W, strain DEP1, stronger effect = lower value 0.769 | locus YDL192W, strain arf1, stronger effect = lower value 0.91 | locus YDR137W, strain rgp1, stronger effect = lower value 0.794 | locus YDR159W, strain sac3, stronger effect = lower value 0.854 | locus YDR195W, strain ref2 0.84 | locus YDR388W, stronger effect = lower value 0.911 | locus YER155C, strain BEM2 (second series), stronger effect = lower value 0.863 | locus YGL086W, strain mad1, stronger effect = lower value 1.18 [resistant] | locus YGL240W, strain doc1, stronger effect = lower value 0.886
